In the supplement of paper PMC10849652:
Targets with a hit are over-represented here; the source holds about 7,900 in all. About 0.6% of all pairs of compound and target were hits. Unmarked numbers belong to inactive results.

Columns and labels:
Assay in all cases: log2 fold change, soluble protein after heating vs DMSO (PISA); higher = thermal stabilisation; K562 cells, 10 uM, 30 min; active = over 0.2 and 3.5 SD of the protein, either way, in both replicates (recomputed)
bafetinib = compound: Cc1ccc(NC(=O)c2ccc(CN3CC[C@H](N(C)C)C3)c(C(F)(F)F)c2)cc1Nc1nccc(-c2cncnc2)n1 [bafetinib]
Summary of the method: (§1)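 K562 cells at 2×10^6 cells/mL were exposed to 10 μM compound for 30 min, then aliquots were heated for 3 min across 48°C-58°C, pooled, and extracted in PBS containing 0.5% NP-40 at 4°C. The supernatant after 21,000xg for 90 min was taken as soluble protein and measured by TMTpro 16plex LC-MS/MS with channel sums equalised. Thermal stability is reported relative to control samples, with values from duplicates. Fold changes are given on a log2 scale.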

[1] = compound: Cc1cccc(CC(=O)N2CCc3c2ccc(-c2cn(C)c4ncnc(N)c24)c3F)n1
Summary of the method: as §1

nilotinib = compound: Cc1cn(-c2cc(NC(=O)c3ccc(C)c(Nc4nccc(-c5cccnc5)n4)c3)cc(C(F)(F)F)c2)cn1 [nilotinib]
Summary of the method: as §1

[2] = compound: Cc1nc(Nc2n[nH]c3c2CN(C(=O)N[C@H](CN(C)C)c2ccccc2)C3(C)C)c2sccc2n1
Summary of the method: as §1

dasatinib = compound: Cc1nc(Nc2ncc(C(=O)Nc3c(C)cccc3Cl)s2)cc(N2CCN(CCO)CC2)n1 [dasatinib]
Summary of the method: as §1

[3] = compound: Cc1ncc(-c2ccnc(Nc3ccc(S(C)(=O)=O)cc3)n2)n1C(C)C
Summary of the method: as §1

[4] = compound: Cn1cc(-c2ccc3c(c2)CCN3C(=O)Cc2cccc(C(F)(F)F)c2)c2c(N)ncnc21
Summary of the method: as §1

[5] = compound: Cn1cc(-c2ccc3nnc(C(F)(F)c4ccc5ncccc5c4)n3n2)cn1
Summary of the method: as §1

tipifarnib = compound: Cn1cncc1[C@@](N)(c1ccc(Cl)cc1)c1ccc2c(c1)c(-c1cccc(Cl)c1)cc(=O)n2C [tipifarnib]
Summary of the method: as §1

mubritinib = compound: FC(F)(F)c1ccc(/C=C/c2nc(COc3ccc(CCCCn4ccnn4)cc3)co2)cc1 [mubritinib]
Summary of the method: as §1

[6] = compound: NC(=O)Nc1cc(-c2cccc(F)c2)sc1C(=O)N[C@H]1CCCNC1
Summary of the method: as §1

[7] = compound: NC(=O)c1cnc(N[C@@H]2CCCC[C@@H]2N)nc1Nc1cccc(-n2nccn2)c1
Summary of the method: as §1

[8] = compound: NC1(c2ccc(-c3nc4ccn5c(=O)[nH]nc5c4cc3-c3ccccc3)cc2)CCC1
Summary of the method: as §1

[9] = compound: NCC(=O)Nc1ccc(-n2nc(C(F)(F)F)cc2-c2ccc3c(ccc4ccccc43)c2)cc1
Summary of the method: as §1

entinostat = compound: Nc1ccccc1NC(=O)c1ccc(CNC(=O)OCc2cccnc2)cc1 [entinostat]
Summary of the method: as §1

vorinostat = compound: O=C(CCCCCCC(=O)Nc1ccccc1)NO [vorinostat]
Summary of the method: as §1

citarinostat = compound: O=C(CCCCCCNC(=O)c1cnc(N(c2ccccc2)c2ccccc2Cl)nc1)NO [citarinostat]
Summary of the method: as §1

silmitasertib = compound: O=C(O)c1ccc2c(c1)nc(Nc1cccc(Cl)c1)c1ccncc12 [silmitasertib]
Summary of the method: as §1

[10] = compound: O=C1NC(=O)C(c2cnc3ccccn23)=C1c1cn2c3c(cc(F)cc13)CN(C(=O)N1CCCCC1)CC2
Summary of the method: as §1

[11] = compound: c1cc(OCCN2CCCCC2)cc(-c2n[nH]c3ccc(-c4nnc[nH]4)cc23)c1
Summary of the method: as §1

UniProt Q502W6, sequence (Q502W6 whole entry, looked up): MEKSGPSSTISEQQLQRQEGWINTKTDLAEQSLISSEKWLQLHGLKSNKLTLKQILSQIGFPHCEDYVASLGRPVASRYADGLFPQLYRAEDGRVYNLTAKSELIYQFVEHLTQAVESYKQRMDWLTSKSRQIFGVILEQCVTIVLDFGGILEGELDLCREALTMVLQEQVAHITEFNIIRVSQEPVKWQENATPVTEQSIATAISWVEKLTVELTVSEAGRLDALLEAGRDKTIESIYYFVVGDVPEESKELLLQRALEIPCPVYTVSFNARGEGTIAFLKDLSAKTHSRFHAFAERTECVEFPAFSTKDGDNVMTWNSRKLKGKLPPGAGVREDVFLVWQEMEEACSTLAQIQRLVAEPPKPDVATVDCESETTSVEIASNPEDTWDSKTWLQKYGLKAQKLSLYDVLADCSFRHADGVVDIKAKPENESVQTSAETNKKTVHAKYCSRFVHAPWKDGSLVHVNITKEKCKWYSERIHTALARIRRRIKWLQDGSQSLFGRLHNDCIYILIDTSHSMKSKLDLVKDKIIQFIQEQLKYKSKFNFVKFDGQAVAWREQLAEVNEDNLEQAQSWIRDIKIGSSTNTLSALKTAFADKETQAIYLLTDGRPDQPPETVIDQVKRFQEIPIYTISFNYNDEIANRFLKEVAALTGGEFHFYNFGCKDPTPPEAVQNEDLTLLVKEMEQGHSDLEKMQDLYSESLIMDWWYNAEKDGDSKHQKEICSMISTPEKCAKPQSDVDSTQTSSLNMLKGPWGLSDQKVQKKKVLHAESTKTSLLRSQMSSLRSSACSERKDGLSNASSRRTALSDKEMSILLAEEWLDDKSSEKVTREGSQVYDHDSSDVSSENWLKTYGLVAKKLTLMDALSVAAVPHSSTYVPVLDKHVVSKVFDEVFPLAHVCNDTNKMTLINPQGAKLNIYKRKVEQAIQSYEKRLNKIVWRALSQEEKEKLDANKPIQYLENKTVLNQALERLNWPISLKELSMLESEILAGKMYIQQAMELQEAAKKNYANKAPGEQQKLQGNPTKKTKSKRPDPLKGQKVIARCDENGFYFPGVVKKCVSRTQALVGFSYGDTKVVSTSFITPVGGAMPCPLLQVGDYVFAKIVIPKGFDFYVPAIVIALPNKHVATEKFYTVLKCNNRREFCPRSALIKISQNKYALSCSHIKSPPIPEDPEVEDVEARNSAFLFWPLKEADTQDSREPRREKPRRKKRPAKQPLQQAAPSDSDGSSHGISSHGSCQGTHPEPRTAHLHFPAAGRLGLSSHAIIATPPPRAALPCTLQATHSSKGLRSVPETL
UniProt P36406, sequence (P36406 whole entry, looked up): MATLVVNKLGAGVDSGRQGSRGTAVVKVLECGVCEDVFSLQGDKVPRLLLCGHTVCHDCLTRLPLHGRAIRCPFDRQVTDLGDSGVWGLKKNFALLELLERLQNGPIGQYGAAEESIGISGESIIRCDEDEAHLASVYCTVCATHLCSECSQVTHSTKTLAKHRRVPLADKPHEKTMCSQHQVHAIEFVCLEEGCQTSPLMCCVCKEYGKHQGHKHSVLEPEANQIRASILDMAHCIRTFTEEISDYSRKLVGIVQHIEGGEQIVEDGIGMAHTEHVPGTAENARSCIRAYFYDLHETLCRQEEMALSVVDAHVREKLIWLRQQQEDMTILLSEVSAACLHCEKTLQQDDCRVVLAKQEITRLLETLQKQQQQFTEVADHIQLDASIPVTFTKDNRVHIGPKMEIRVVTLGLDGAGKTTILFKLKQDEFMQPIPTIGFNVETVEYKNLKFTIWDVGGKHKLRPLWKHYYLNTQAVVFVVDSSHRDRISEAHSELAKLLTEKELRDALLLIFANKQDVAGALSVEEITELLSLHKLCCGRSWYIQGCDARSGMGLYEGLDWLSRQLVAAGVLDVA
UniProt Q96DX7, sequence (Q96DX7 whole entry, looked up): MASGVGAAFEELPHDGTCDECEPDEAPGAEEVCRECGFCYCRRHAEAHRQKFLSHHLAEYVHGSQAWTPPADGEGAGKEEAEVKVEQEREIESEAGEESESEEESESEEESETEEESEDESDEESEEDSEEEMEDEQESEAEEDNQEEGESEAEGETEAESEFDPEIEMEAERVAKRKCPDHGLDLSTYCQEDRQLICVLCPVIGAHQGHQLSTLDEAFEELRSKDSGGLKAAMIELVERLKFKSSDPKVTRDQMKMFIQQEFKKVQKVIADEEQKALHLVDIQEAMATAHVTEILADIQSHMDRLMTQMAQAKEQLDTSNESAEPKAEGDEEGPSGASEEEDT
UniProt P98170, sequence (P98170 whole entry, looked up): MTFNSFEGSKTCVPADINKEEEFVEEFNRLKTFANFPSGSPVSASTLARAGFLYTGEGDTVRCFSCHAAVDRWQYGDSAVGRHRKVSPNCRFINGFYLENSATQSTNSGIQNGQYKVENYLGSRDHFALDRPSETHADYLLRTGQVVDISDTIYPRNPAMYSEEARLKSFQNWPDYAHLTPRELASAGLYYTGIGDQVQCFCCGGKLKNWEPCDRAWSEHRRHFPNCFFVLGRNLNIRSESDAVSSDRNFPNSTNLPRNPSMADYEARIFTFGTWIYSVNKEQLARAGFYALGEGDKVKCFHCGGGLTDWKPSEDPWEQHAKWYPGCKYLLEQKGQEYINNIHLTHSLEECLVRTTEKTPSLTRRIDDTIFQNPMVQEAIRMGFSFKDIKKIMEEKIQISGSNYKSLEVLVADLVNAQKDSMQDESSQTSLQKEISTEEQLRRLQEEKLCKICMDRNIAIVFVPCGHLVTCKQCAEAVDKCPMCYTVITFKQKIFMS
UniProt P51668, sequence (P51668 whole entry, looked up): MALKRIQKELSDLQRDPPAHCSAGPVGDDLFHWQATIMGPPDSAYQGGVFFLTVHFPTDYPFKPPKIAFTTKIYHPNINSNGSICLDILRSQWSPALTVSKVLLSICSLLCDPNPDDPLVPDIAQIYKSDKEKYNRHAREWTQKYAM
UniProt Q86XT9, sequence (Q86XT9 whole entry, looked up): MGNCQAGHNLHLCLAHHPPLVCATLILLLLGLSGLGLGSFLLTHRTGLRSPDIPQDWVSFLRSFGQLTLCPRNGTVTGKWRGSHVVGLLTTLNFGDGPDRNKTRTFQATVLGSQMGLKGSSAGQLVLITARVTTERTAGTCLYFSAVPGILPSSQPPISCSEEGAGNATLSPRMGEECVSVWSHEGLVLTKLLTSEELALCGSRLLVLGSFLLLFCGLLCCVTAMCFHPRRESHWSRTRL
UniProt P61960, sequence (P61960 whole entry, looked up): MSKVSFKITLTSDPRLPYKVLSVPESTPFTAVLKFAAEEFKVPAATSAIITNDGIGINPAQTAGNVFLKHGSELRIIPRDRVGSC
UniProt Q9NX01, sequence (Q9NX01 whole entry, looked up): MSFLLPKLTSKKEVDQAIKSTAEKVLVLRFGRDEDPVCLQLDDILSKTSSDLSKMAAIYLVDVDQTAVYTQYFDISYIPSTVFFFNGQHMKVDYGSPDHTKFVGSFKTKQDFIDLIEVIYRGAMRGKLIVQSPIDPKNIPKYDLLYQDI
UniProt Q9NQ34, sequence (Q9NQ34 whole entry, looked up): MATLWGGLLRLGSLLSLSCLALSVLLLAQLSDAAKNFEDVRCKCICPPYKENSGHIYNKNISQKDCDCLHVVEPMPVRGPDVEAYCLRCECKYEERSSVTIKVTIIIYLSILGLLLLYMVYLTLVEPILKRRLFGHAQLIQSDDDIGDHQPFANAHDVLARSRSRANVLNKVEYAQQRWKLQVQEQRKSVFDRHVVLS
UniProt Q9Y5Z9, sequence (Q9Y5Z9 whole entry, looked up): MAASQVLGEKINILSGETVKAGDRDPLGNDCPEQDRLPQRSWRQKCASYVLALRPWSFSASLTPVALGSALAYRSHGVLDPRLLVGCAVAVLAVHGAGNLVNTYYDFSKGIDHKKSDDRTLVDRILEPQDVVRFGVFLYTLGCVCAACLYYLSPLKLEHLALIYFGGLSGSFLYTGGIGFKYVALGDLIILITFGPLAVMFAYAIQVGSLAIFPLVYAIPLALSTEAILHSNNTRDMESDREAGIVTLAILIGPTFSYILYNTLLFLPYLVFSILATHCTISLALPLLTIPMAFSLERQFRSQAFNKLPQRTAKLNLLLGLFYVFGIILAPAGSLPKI
UniProt Q8NEZ2, sequence (Q8NEZ2 whole entry, looked up): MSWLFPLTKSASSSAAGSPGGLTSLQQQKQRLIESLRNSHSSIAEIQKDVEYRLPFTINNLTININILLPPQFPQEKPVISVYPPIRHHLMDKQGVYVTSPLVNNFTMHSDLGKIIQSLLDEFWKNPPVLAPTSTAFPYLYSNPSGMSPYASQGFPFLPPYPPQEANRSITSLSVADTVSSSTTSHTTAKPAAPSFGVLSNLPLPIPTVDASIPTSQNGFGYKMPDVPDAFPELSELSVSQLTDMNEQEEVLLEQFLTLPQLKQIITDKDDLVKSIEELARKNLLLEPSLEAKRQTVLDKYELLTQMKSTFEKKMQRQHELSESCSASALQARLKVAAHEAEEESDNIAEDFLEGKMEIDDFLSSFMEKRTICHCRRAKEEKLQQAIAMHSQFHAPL
UniProt Q53S58, sequence (Q53S58 whole entry, looked up): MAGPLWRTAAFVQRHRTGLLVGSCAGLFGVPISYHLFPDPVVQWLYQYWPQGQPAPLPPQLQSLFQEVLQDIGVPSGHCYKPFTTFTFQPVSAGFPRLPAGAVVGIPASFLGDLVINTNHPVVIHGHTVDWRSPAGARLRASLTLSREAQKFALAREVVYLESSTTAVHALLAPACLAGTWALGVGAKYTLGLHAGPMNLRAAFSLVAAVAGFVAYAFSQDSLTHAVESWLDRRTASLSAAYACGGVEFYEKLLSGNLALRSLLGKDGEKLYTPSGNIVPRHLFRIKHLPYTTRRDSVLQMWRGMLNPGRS
UniProt Q5U3C3, sequence (Q5U3C3 whole entry, looked up): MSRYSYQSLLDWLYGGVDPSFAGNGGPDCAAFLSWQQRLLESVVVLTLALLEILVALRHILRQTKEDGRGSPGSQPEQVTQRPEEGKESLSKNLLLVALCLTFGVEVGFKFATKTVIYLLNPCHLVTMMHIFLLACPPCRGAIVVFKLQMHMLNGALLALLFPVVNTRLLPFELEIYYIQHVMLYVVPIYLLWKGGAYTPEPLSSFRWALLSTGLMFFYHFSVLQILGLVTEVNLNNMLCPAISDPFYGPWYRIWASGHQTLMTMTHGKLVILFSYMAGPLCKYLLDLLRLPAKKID

Row | Target | log2 fold change (bafetinib) | log2 fold change [1] | log2 fold change (nilotinib) | log2 fold change [2] | log2 fold change (dasatinib) | log2 fold change [3] | log2 fold change [4] | log2 fold change [5] | log2 fold change (tipifarnib) | log2 fold change (mubritinib) | log2 fold change [6] | log2 fold change [7] | log2 fold change [8] | log2 fold change [9] | log2 fold change (entinostat) | log2 fold change (vorinostat) | log2 fold change (citarinostat) | log2 fold change (silmitasertib) | log2 fold change [10] | log2 fold change [11]
1 | TMEM177 (UniProt Q53S58) | -0.123 | 0.054 | -0.001 | -0.005 | -0.045 | 0.023 | -0.019 | 0.016 | 0.004 | 0.026 | -0.014 | -0.008 | -0.043 | 0.347 (active) | -0.021 | -0.048 | 0.068 | -0.019 | 0.048 | -0.042
2 | TRIM44 (UniProt Q96DX7) | -0.033 | -0.01 | -0.024 | -0.023 | -0.029 | 0.026 | 0.002 | 0.051 | -0.041 | 0.065 | 0 | -0.037 | -0.048 | 0.02 | -0.048 | 0.015 | 0.008 | 0.045 |  | -0.083
3 | VPS37A (UniProt Q8NEZ2) | -0.065 | -0.06 | -0.134 | -0.27 | -0.168 | -0.039 | 0.048 | 0.014 | -0.112 | -0.038 | -0.066 | -0.021 | -0.317 | -0.051 | 0.121 | 0.113 |  | 0.02 | -0.198 | 
4 | TYW1 (UniProt Q9NV66) | -0.003 | 0.033 | -0.107 | -0.005 | 0.015 | 0.04 | -0.001 | -0.085 | -0.041 | -0.075 | -0.022 | 0.05 | 0.004 | 0.013 | 0.028 | -0.056 | 0.053 | 0.039 | -0.141 | -0.007
5 | TXNL4B (UniProt Q9NX01) | -0.1 | 0.005 | 0.003 | -0.041 | -0.042 | 0.01 | 0.007 | 0.028 | 0.008 | 0.17 | 0.098 | -0.112 | -0.035 | 0.709 (active) | -0.024 | 0.02 | 0.029 | 0.118 |  | 0.117
6 | TRIM23 (UniProt P36406) | -0.006 | -0.121 | -0.091 | 0.001 | -0.004 | 0.088 | 0.126 | 0.002 |  | 0.028 | -0.025 |  | -0.02 | -0.083 | -0.01 | 0.06 | 0.015 | -0.044 |  | -0.026
7 | VWA3B isoform 6 (UniProt Q502W6) | 0.074 | 0.024 | -0.128 | 0.075 | 0.148 | -0.129 | 0.045 | 0.003 | 0.047 | 0.014 |  | -0.271 | -0.023 | -0.059 |  | 0.076 | -0.128 | 0.162 | -0.009 | -0.076
8 | TMEM164 (UniProt Q5U3C3) | -0.097 | -0.155 | 0.023 | -0.021 | 0.048 | 0.037 | 0.002 |  | 0.059 | -0.067 | 0.129 | -0.138 | -0.006 | -0.248 | -0.112 | 0.139 | 0.087 | 0.01 | -0.004 | -0.268
9 | TMEM219 (UniProt Q86XT9) | -0.211 | 0.027 | -0.243 | 0.216 | -0.11 | 0.032 | 0.092 |  | 0.063 |  | 0.079 | 0.033 |  | 0.036 | 0.052 | 0.389 (active) |  |  | -0.025 | 
10 | UBE2D1 (UniProt P51668) | -0.065 | -0.345 (active) | -0.002 | 0.046 | -0.083 | -0.074 | 0.036 | -0.075 | -0.089 | 0.085 | 0.119 | 0.042 | -0.143 | -0.039 | -0.168 | 0.164 | 0.062 | 0.049 |  | 0.011
11 | UBIAD1 (UniProt Q9Y5Z9) | -0.004 | -0.022 | 0.074 | 0.004 | 0.176 | -0.004 | 0.052 | 0.006 | 0.003 | -0.144 | -0.089 | 0 | 0.055 | -0.122 | -0.076 | -0.075 | -0.301 | 0.013 |  | 0.181
12 | TUT4 (UniProt Q5TAX3) | -0.281 | 0.074 | -0.153 | 0.01 | -0.105 | -0.116 | -0.097 | -0.066 | -0.049 | -0.01 | 0.028 |  | 0.07 | -0.349 | 0.004 | -0.032 | -0.161 | 0.094 | 0.322 | -0.063
13 | XIAP (UniProt P98170) | -0.111 | -0.046 | 0.366 | 0.061 | -0.027 | -0.288 | 0.029 |  | -0.078 | 0.095 | -0.004 | -0.12 | -0.113 | -0.001 | 0.009 | 0.053 | 0.091 | -0.029 | -0.047 | -0.106
14 | UFM1 isoform 2 (UniProt P61960) | -0.061 | 0.089 | -0.009 | 0.023 | 0.116 | 0.002 | 0.045 |  | -0.016 | -0.015 | -0.031 | -0.114 | -0.087 | -0.057 | -0.012 | -0.057 | -0.044 | -0.025 | -0.007 | -0.218
15 | VKORC1 (UniProt Q9BQB6) | -0.062 | 0.045 | -0.008 | 0.013 | -0.049 | -0.013 | 0.105 | 0.081 | 0 | 0.035 | -0.006 | 0 | -0.054 | -0.114 | 0.025 | -0.034 | 0.001 | -0.023 |  | 0.073
16 | TMEM9B (UniProt Q9NQ34) | -0.039 | 0.036 | 0.005 | 0.009 |  | -0.015 | 0.051 | 0.164 | -0.108 | 0.009 | -0.025 | 0.004 | -0.093 | -0.111 | 0.025 | 0.051 | 0.023 | 0.038 | 0.043 | -0.121
17 | UBE3D (UniProt Q7Z6J8) | -0.036 | -0.047 | 0.043 | -0.001 | -0.071 | 0.037 | 0.003 | 0.013 | -0.049 | 0.009 | -0.019 | 0.012 | -0.004 | 0.027 | 0.074 | 0.056 | 0.012 | 0.067 | -0.032 | -0.164
